# Test results as given in PubChem BioAssay (NCI).
# The panel holds about 79,000 compounds, 15% with a hit somewhere; the sample as a whole holds those more often. Values without a mark were called inactive. Activity calls are given as the source filed them. Cut-off read from the data, not from the text of the source: active = growth inhibition above about 70%; inactive = the rest.
# How the values were obtained:
# [1] = NCI Yeast Anticancer Drug Screen. Data for the rad50 strain (AID 155);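 note: 0% = growth of vehicle-only cultures of the same strain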; conditions: S. cerevisiae rad50 strain growth inhibition, active compounds read high; at 50.0 µM unless noted
# How it was run: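 Genetically altered yeast (DNA repair pathway); compound treatment; growth inhibition vs vehicle ctrl.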
# [2] = NCI Yeast Anticancer Drug Screen. Data for the mec2-1 strain (AID 157); conditions: S. cerevisiae mec2-1 strain, active compounds read high; at 50.0 µM unless noted
# How it was run: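 Growth inhibition is read against vehicle-treated controls after compound exposure of the mec2-1 yeast strain, which is defective in DNA damage repair or cell cycle control.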
# [3] = NCI Yeast Anticancer Drug Screen. Data for the sgs1 mgt1 strain (AID 161);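 note: 0% = growth of cultures given vehicle only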; conditions: S. cerevisiae sgs1 mgt1 strain, active compounds read high; at 50.0 µM unless noted
# How it was run: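 This yeast growth screen uses a strain with defined DNA-repair lesions; compound-treated growth is compared with vehicle-treated growth.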
# [4] = NCI Yeast Anticancer Drug Screen. Data for the cln2 rad14 strain (AID 165);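 note: 0% = growth equal to vehicle treated cultures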; conditions: S. cerevisiae cln2 rad14 strain, active compounds read high; at 50.0 µM unless noted
# How it was run: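 Growth inhibition, relative to vehicle-treated controls, is the read-out. The test organism is a yeast strain with defined genetic alterations, cln2 rad14.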
# [5] = NCI Yeast Anticancer Drug Screen. Data for the bub3 strain (AID 167); conditions: S. cerevisiae bub3 mutant strain, active compounds read high; at 50.0 µM unless noted
# How it was run: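 Yeast carrying a defined mutation is treated with each compound, and growth is compared with that of vehicle-exposed cells to give inhibition.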
# [6] = NCI Yeast Anticancer Drug Screen. Data for the mlh1 rad18 strain (AID 175); conditions: S. cerevisiae mlh1 rad18 strain growth inhibition, active compounds read high; at 50.0 µM unless noted
# How it was run: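 Cells of a genetically altered yeast strain, deficient in DNA damage repair, were treated with compound. Their growth was then compared with that of vehicle-treated cultures to give inhibition.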
Compound,growth inhibition [1],growth inhibition [2],growth inhibition [3],growth inhibition [4],growth inhibition [5],growth inhibition [6]
Cc1nnsc1C(=O)NCc1c(F)cccc1Cl,6.65%,15.6%,11%,25.4%,37.3%,28.8%
C=CCNc1nc(Cl)nc2c1cnn2C,13.3%,-3%,-2.95%,-21.3%,8.55%,-5.15%
CC1=C(c2ccccc2)OC(c2ccccc2)=C[P+]1(c1ccccc1)c1ccccc1,97.8% (active),99.5% (active),99.4% (active),99.3% (active),99.3% (active),99.2% (active)
O=S1(=O)c2ccccc2Nc2cc3ccccc3cc21,6.75%,2.4%,0.85%,-11.5%,-2.55%,6.25%
CSc1nnc(CCC(=O)Nc2cc(Cl)ccc2Cl)o1,40.7%,44.8%,28.9%,15.7%,54.5%,9.05%
N#Cc1ccc(-c2ccc(C#N)cc2)cc1,-19.4%,-23.3%,-14.1%,9.05%,-20.1%,7.05%
COC(=O)/C=C/c1cccnc1,-16.4%,-28.6%,-36.1%,-22.7%,-10.3%,-12.3%
CN(C)C(=S)/N=c1\ssc(=S)n1Cc1cccnc1,-20.6%,-14.4%,5.5%,22.9%,-13.7%,-62.8%
N#CC1=C(NC(N)=O)CCCC1,-0.7%,36.7%,10.7%,35.3%,10.1%,5.45%
CC(=O)c1ccc(Cl)cc1Cl,-12.4%,-11.8%,-3.7%,-6.65%,-13.3%,-38.5%
CCCCCC[P+](c1ccccc1)(c1ccccc1)c1ccccc1,97.7% (active),98.4% (active),98% (active),95% (active),96.1% (active),97.8% (active)
CCNC(=O)c1ccccc1S(C)=O (stereo not given),-18.8%,-19.3%,-17.9%,-8.25%,-9.15%,-20.1%
S=C(c1ccccc1)c1cccc2ccccc12,57%,15.1%,58%,2.8%,-3.55%,36.9%
O=c1[nH]n(Cc2ccccc2CCl)c2ccc([N+](=O)[O-])cc12,24.1%,13.3%,-10.8%,24%,4.1%,3.7%
CC(=O)NC1(NC(C)=O)C2CC(C1Cc1ccccc1)C(C)(C)C2C (stereo not given),4.75%,-14.7%,-18.6%,-11.6%,-43.5%,-38.5%
CCN(CC)CCN=c1nc(/C=C\C=C\NN(C)C(=S)SC)c(C)nn1C,-49.7%,-7.95%,-15%,-12.3%,-1.05%,-12.8%
C=CCSC[C@H](NC(=O)COc1ccccc1)C(=O)NC(C(=O)OCc1ccc([N+](=O)[O-])cc1)=C(C)C,45.8%,26.6%,24.6%,31.1%,39.4%,14.4%
CC(=O)CCC(C)C1CCC2C3CCC4CCCCC4(C)C3CCC12C (stereo not given),7.4%,-3.05%,-7.75%,13.8%,-2.15%,-1.8%
COc1ccc(C2Oc3cc(OC)c(O)cc3[C@@H]2C)cc1 (stereo not given in full),-7.35%,28.6%,2.55%,15.6%,54.8%,31%
O=C(NC(=O)c1ccccc1)Oc1cccc2ccccc12,18.3%,-0.1%,20.1%,7.85%,10.7%,22.8%
